Test results reported in the supplement of paper PMC7411054.
Structures can show the parent of a compound that is named as a salt.

Legend:
Assay in all cases: phenotypically active (imaging signature differs from DMSO and reproducible) at any of 0.3-9 uM (binary (1 = active, 0 = inactive)); higher = active
Details in all cases: treatment time: 24 h
A549-ACTB-RAB5A = test system: A549-ACTB-RAB5A
In short: (§1)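 After 24 h at 0.3, 1, 3 or 9 µM, with four wells per treatment, fifteen gene-edited A549, HepG2 and WPMY1 reporter lines carrying BFP, GFP and RFP/FusionRed were imaged live. Each well's live-cell features were expressed relative to solvent control wells. Deviation required ≥3 of 4 wells past the 95th percentile of control Euclidean distances, and reproducibility a median replicate Pearson correlation over the 95th percentile of non-replicates. Phenotypic activity rested on both.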

A549-CANX-COX4 = test system: A549-CANX-COX4
In short: as §1

A549-GM130-SQSTM1 = test system: A549-GM130-SQSTM1
In short: as §1

A549-TP53BP1-CLTA = test system: A549-TP53BP1-CLTA
In short: as §1

A549-TUBA1B-RELA = test system: A549-TUBA1B-RELA
In short: as §1

HepG2-ACTB-RAB5A = test system: HepG2-ACTB-RAB5A
In short: as §1

HepG2-CANX-COX4 = test system: HepG2-CANX-COX4
In short: as §1

HepG2-GM130-SQSTM1 = test system: HepG2-GM130-SQSTM1
In short: as §1

HepG2-TP53BP1-CLTA = test system: HepG2-TP53BP1-CLTA
In short: as §1

HepG2-TUBA1B-RELA = test system: HepG2-TUBA1B-RELA
In short: as §1

WPMY1-ACTB-RAB5A = test system: WPMY1-ACTB-RAB5A
In short: as §1

WPMY1-CANX-COX4 = test system: WPMY1-CANX-COX4
In short: as §1

WPMY1-GM130-SQSTM1 = test system: WPMY1-GM130-SQSTM1
In short: as §1

WPMY1-TP53BP1-CLTA = test system: WPMY1-TP53BP1-CLTA
In short: as §1

WPMY1-TUBA1B-RELA = test system: WPMY1-TUBA1B-RELA
In short: as §1

Measured: phenotypically active

NNCCc1ccccc1 [phenelzine]
inactive: A549-ACTB-RAB5A 0 | A549-CANX-COX4 0 | A549-GM130-SQSTM1 0 | A549-TP53BP1-CLTA 0 | A549-TUBA1B-RELA 0 | HepG2-ACTB-RAB5A 0 | HepG2-CANX-COX4 0 | HepG2-GM130-SQSTM1 0 | HepG2-TP53BP1-CLTA 0 | HepG2-TUBA1B-RELA 0 | WPMY1-ACTB-RAB5A 0 | WPMY1-CANX-COX4 0 | WPMY1-GM130-SQSTM1 0 | WPMY1-TP53BP1-CLTA 0 | WPMY1-TUBA1B-RELA 0

COc1ccccc1OCC(O)CN1CCN(CC(=O)Nc2c(C)cccc2C)CC1 (stereo not given) [ranolazine]
inactive: A549-ACTB-RAB5A 0 | A549-CANX-COX4 0 | A549-GM130-SQSTM1 0 | A549-TP53BP1-CLTA 0 | A549-TUBA1B-RELA 0 | HepG2-ACTB-RAB5A 0 | HepG2-CANX-COX4 0 | HepG2-GM130-SQSTM1 0 | HepG2-TP53BP1-CLTA 0 | HepG2-TUBA1B-RELA 0 | WPMY1-ACTB-RAB5A 0 | WPMY1-CANX-COX4 0 | WPMY1-GM130-SQSTM1 0 | WPMY1-TP53BP1-CLTA 0 | WPMY1-TUBA1B-RELA 0

O=C(Nc1cc(C(F)(F)F)cc(C(F)(F)F)c1)c1cnc(Cl)nc1C(F)(F)F
inactive: A549-ACTB-RAB5A 0 | A549-CANX-COX4 0 | A549-GM130-SQSTM1 0 | A549-TP53BP1-CLTA 0 | A549-TUBA1B-RELA 0 | HepG2-ACTB-RAB5A 0 | HepG2-CANX-COX4 0 | HepG2-GM130-SQSTM1 0 | HepG2-TP53BP1-CLTA 0 | HepG2-TUBA1B-RELA 0 | WPMY1-ACTB-RAB5A 0 | WPMY1-CANX-COX4 0 | WPMY1-GM130-SQSTM1 0 | WPMY1-TP53BP1-CLTA 0 | WPMY1-TUBA1B-RELA 0

CCCC(CCC)C(=O)O [Valproic acid, sodium salt]
inactive: A549-ACTB-RAB5A 0 | A549-CANX-COX4 0 | A549-GM130-SQSTM1 0 | A549-TP53BP1-CLTA 0 | A549-TUBA1B-RELA 0 | HepG2-ACTB-RAB5A 0 | HepG2-CANX-COX4 0 | HepG2-GM130-SQSTM1 0 | HepG2-TP53BP1-CLTA 0 | HepG2-TUBA1B-RELA 0 | WPMY1-ACTB-RAB5A 0 | WPMY1-CANX-COX4 0 | WPMY1-GM130-SQSTM1 0 | WPMY1-TP53BP1-CLTA 0 | WPMY1-TUBA1B-RELA 0

CC(C)OC(=O)C(C)(C)Oc1ccc(C(=O)c2ccc(Cl)cc2)cc1 [Fenofibrate]
inactive: A549-ACTB-RAB5A 0 | A549-CANX-COX4 0 | A549-GM130-SQSTM1 0 | A549-TP53BP1-CLTA 0 | A549-TUBA1B-RELA 0 | HepG2-ACTB-RAB5A 0 | HepG2-CANX-COX4 0 | HepG2-GM130-SQSTM1 0 | HepG2-TP53BP1-CLTA 0 | HepG2-TUBA1B-RELA 0 | WPMY1-ACTB-RAB5A 0 | WPMY1-CANX-COX4 0 | WPMY1-GM130-SQSTM1 0 | WPMY1-TP53BP1-CLTA 0 | WPMY1-TUBA1B-RELA 0

O=C(O)c1cccc(C(=O)O)n1 [2,6-Pyridinedicarboxylic Acid]
inactive: A549-ACTB-RAB5A 0 | A549-CANX-COX4 0 | A549-GM130-SQSTM1 0 | A549-TP53BP1-CLTA 0 | A549-TUBA1B-RELA 0 | HepG2-ACTB-RAB5A 0 | HepG2-CANX-COX4 0 | HepG2-GM130-SQSTM1 0 | HepG2-TP53BP1-CLTA 0 | HepG2-TUBA1B-RELA 0 | WPMY1-ACTB-RAB5A 0 | WPMY1-CANX-COX4 0 | WPMY1-GM130-SQSTM1 0 | WPMY1-TP53BP1-CLTA 0 | WPMY1-TUBA1B-RELA 0

CCCCOc1cc(C(=O)OCCN(CC)CC)ccc1N [oxybuprocaine]
inactive: A549-ACTB-RAB5A 0 | A549-CANX-COX4 0 | A549-GM130-SQSTM1 0 | A549-TP53BP1-CLTA 0 | A549-TUBA1B-RELA 0 | HepG2-ACTB-RAB5A 0 | HepG2-CANX-COX4 0 | HepG2-GM130-SQSTM1 0 | HepG2-TP53BP1-CLTA 0 | HepG2-TUBA1B-RELA 0 | WPMY1-ACTB-RAB5A 0 | WPMY1-CANX-COX4 0 | WPMY1-GM130-SQSTM1 0 | WPMY1-TP53BP1-CLTA 0 | WPMY1-TUBA1B-RELA 0

CCC(=C(CC)c1ccc(O)cc1)c1ccc(O)cc1 (stereo in doubt) [diethylstilbestrol]
inactive: A549-ACTB-RAB5A 0 | A549-CANX-COX4 0 | A549-GM130-SQSTM1 0 | A549-TP53BP1-CLTA 0 | A549-TUBA1B-RELA 0 | HepG2-ACTB-RAB5A 0 | HepG2-CANX-COX4 0 | HepG2-GM130-SQSTM1 0 | HepG2-TP53BP1-CLTA 0 | HepG2-TUBA1B-RELA 0 | WPMY1-ACTB-RAB5A 0 | WPMY1-CANX-COX4 0 | WPMY1-GM130-SQSTM1 0 | WPMY1-TP53BP1-CLTA 0 | WPMY1-TUBA1B-RELA 0

Cc1ccc([N+](=O)[O-])cc1S(=O)(=O)N(C)C
inactive: A549-ACTB-RAB5A 0 | A549-CANX-COX4 0 | A549-GM130-SQSTM1 0 | A549-TP53BP1-CLTA 0 | A549-TUBA1B-RELA 0 | HepG2-ACTB-RAB5A 0 | HepG2-CANX-COX4 0 | HepG2-GM130-SQSTM1 0 | HepG2-TP53BP1-CLTA 0 | HepG2-TUBA1B-RELA 0 | WPMY1-ACTB-RAB5A 0 | WPMY1-CANX-COX4 0 | WPMY1-GM130-SQSTM1 0 | WPMY1-TP53BP1-CLTA 0 | WPMY1-TUBA1B-RELA 0

Cc1ncc([N+](=O)[O-])n1CCOC(=O)NC(Nc1ncccn1)C(Cl)(Cl)Cl (stereo not given) [Apcin]
inactive: A549-ACTB-RAB5A 0 | A549-CANX-COX4 0 | A549-GM130-SQSTM1 0 | A549-TP53BP1-CLTA 0 | A549-TUBA1B-RELA 0 | HepG2-ACTB-RAB5A 0 | HepG2-CANX-COX4 0 | HepG2-GM130-SQSTM1 0 | HepG2-TP53BP1-CLTA 0 | HepG2-TUBA1B-RELA 0 | WPMY1-ACTB-RAB5A 0 | WPMY1-CANX-COX4 0 | WPMY1-GM130-SQSTM1 0 | WPMY1-TP53BP1-CLTA 0 | WPMY1-TUBA1B-RELA 0

CCn1c(=O)c2cc(C(N)=O)c(N)nc2n(C2CC2)c1=O
inactive: A549-ACTB-RAB5A 0 | A549-CANX-COX4 0 | A549-GM130-SQSTM1 0 | A549-TP53BP1-CLTA 0 | A549-TUBA1B-RELA 0 | HepG2-ACTB-RAB5A 0 | HepG2-CANX-COX4 0 | HepG2-GM130-SQSTM1 0 | HepG2-TP53BP1-CLTA 0 | HepG2-TUBA1B-RELA 0 | WPMY1-ACTB-RAB5A 0 | WPMY1-CANX-COX4 0 | WPMY1-GM130-SQSTM1 0 | WPMY1-TP53BP1-CLTA 0 | WPMY1-TUBA1B-RELA 0
